hgDAF-12 ag: hgDAF-12 agonism, primary luciferase screen; HEK293 GAL4-hgDAF12 UAS-luciferase reporter, agonist luminescence; normalized to butyrate control; activation, % at 6.8 µM; AID 687014; actives 1.8% (n = 370,000);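 active = activation above a cutoff set at the mean of all screened compounds plus 3 SD, cut at about 10% in these data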;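 note: 0% = DMSO wells and 100% = sodium butyrate wells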
ssDAF-12 act: activators of S. stercoralis DAF-12 nuclear receptor. HEK293 ssDAF-12/GRIP1 lit1-tk-luc reporter, luminescence; % of 3 µM dafachronic acid response. actives 1% (n = 370,000). AID 652126. activation, % at 6.8 µM;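 active = activation above the mean over all tested compounds plus 3 SD, cut at about 0.9% in these data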;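 note: 0% = DMSO-only wells and 100% = 3 µM delta7-dafachronic acid wells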
hcDAF12 agonist: H. contortus DAF-12 activation, primary screen. HEK293 hcDAF-12 lit1-tk-luc reporter, luminescence; 0% DMSO, 100% Δ7-dafachronic acid. activation, % at 6.8 µM. actives 1.4% (n = 370,000);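 active = activation above the mean of all tested compounds plus 3 SD, cut at about 5.5% in these data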;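 note: 100% = response to 3 µM Δ7-dafachronic acid high control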
DAX1 inh-1: inhibitors of human orphan nuclear receptor DAX1 (NR0B1) | HEK293 Gal4-DAX1 luciferase reporter, luminescence | inhibition, % at 6.75 µM | actives 0.99% (n = 340,000) | AID 504766;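 active = inhibition above the mean over all tested compounds plus 3 SD, cut at about 4.2% in these data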;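 note: 0% = DAX1-transfected cells with DMSO and 100% = empty-vector control cells with DMSO; inhibition shows as a rise in luminescence from relieved DAX1 repression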
Target sequence (P51843 207-470 limits assumed): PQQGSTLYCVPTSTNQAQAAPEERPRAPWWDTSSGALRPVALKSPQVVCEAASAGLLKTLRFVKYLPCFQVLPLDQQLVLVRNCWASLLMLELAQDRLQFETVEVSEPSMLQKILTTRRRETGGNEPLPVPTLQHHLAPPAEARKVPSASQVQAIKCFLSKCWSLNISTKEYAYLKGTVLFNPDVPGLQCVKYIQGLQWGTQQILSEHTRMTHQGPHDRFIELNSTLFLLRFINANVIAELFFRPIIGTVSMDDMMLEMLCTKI
DAX1 inh-2: blocks DAX1 repression of SF-1 activated StAR promoter | inhibition, % at 6.8 µM | AID 652010 | HEK293T StAR-luciferase reporter, SF-1/DAX-1 repression relief | actives 1.1% (n = 370,000);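 active = inhibition above the mean over all tested compounds plus 3 SD, cut at about 3.6% in these data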;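 note: 0% = DAX-1 cells with DMSO and 100% = cells lacking DAX-1 with DMSO; higher inhibition means more luminescence from relief of DAX-1 repression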
DAX1 conf: NR0B1 (human) inhibition, confirmation | shares compounds with DAX1 inh-2 | HEK293T StAR-promoter luciferase reporter, SF-1/DAX-1 repression | inhibition, % at 6.8 µM | actives 87% (n = 2,400) | AID 652134;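 active = inhibition above the average of every tested compound plus 3 SD, cut at about 3.8% in these data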;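 note: 0% = DAX-1 cells with DMSO and 100% = no DAX-1 control cells with DMSO; active compounds raise luminescence by relieving repression of the StAR reporter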
Target sequence (P51843 whole entry, looked up): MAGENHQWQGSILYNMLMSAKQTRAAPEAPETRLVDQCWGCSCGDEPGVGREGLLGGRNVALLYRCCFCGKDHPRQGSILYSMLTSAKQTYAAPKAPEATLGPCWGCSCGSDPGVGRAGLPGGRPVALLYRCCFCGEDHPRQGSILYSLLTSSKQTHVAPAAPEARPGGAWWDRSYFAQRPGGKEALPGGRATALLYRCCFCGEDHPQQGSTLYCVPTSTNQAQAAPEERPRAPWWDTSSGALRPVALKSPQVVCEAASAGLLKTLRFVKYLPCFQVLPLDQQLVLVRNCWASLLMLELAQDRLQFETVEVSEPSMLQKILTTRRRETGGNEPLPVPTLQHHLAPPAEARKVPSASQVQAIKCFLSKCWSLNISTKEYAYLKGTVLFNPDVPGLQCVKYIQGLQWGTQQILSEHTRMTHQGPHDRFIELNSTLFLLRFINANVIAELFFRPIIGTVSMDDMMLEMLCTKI
SF1 mutant ctr: nonselective inhibitor or artifact in SF-1 mutant DAX1 counter-screen. shares compounds with DAX1 inh-2. HEK293 StAR-luciferase, SF-1 AF2 mutant, luminescence. inhibition, % at 6.8 µM. actives 78% (n = 2,400);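 active = inhibition above the mean of all tested compounds plus 3 SD, cut at about 3% in these data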;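 note: 0% = DAX-1 transfected cells with DMSO and 100% = cells without DAX-1 with DMSO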
LXRb hcDAF ctr: counter-screen for hcDAF-12 agonists: agonists of human LXR-beta; 3,400 tested, under 10 active; shares compounds with hcDAF12 agonist; HEK293 Gal4-LXR tk-luc reporter, luminescence, 24 h; normalized: DMSO 0%, positive control 100%; activation, % at 6.8 µM;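 active = mean percent activation of the reporter above a cutoff set as the average over tested compounds plus their standard deviation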
hcDAF12 ag: hcDAF-12 agonism, confirmation assay; actives 61% (n = 3,400); activation, % at 6.8 µM; HEK293 hcDAF-12 lit1-tk-luc reporter, luminescence; % of Δ7-dafachronic acid response; shares compounds with hcDAF12 agonist;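 active = mean activation across triplicate tests above the threshold derived from the earlier primary screen, cut at about 5.5% in these data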;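 note: 0% = DMSO only wells and 100% = 3 µM Δ7-dafachronic acid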
* hit, by the source's call; nt = no result given. The list is not random: actives were taken first. Their share in the collection is about 4.1%.

SMILES	hgDAF-12 ag	ssDAF-12 act	hcDAF12 agonist	DAX1 inh-1	DAX1 inh-2	DAX1 conf	SF1 mutant ctr	LXRb hcDAF ctr	hcDAF12 ag
Cc1cc(C)n2c(SCC(O)=C(C#N)c3nc4ccccc4[nH]3)nnc2n1	-0.7	-1.4	1.0	0.0	-0.1	nt	nt	nt	nt
Cc1csc(NC(=O)c2cncc(Br)c2)n1	11.5*	0.2	6.8*	0.4	5.2*	13.0*	7.8*	1.3	4.4
NC(=O)CSc1oc(-c2ccco2)nc1S(=O)(=O)c1ccc(F)cc1	nt	nt	nt	-0.6	nt	nt	nt	nt	nt
COC(=O)c1c(-c2ccccc2)oc2c1C(OCCO)CCC2 (stereo unspecified)	-0.8	-1.4	-0.1	nt	-1.4	nt	nt	nt	nt
Cc1nn(-c2ccccc2)c(C)c1C=NNC(=O)CSc1nc2ccccc2n1C	-2.2	-1.5	-2.7	nt	-0.1	nt	nt	nt	nt
O=C(Nc1ncccc1O)c1ccc2ccccc2c1	12.5*	-0.1	9.9*	-0.5	10.2*	14.0*	7.4*	1.4	6.9*
O=C1CCC[C@H]2C[C@H](NCc3ccc(Cl)c(Cl)c3)CC[C@]23CCCN13	-1.2	-1.1	-0.9	nt	nt	nt	nt	nt	nt
COc1cccc(-c2nc(-c3cccs3)no2)c1	25.8*	4.0*	14.6*	3.1	5.3*	16.7*	10.7*	1.9	16.2*
COc1cc(-c2c(C(=O)c3ccccc3)[nH]c(N)c2C(=O)NCCc2c[nH]c3ccccc23)ccc1F	-2.3	-1.0	-0.5	nt	-0.8	nt	nt	nt	nt
CC(C)Cn1cc(C(=O)NCCCN2CCCC2=O)c2c3ccccc3n(C)c2c1=O	-0.6	-1.0	0.7	1.2	-0.2	nt	nt	nt	nt
Fc1ccc(-c2cc(-c3nnc4sc(-c5cccs5)nn34)[nH]n2)cc1	-1.1	-1.9	-2.1	nt	-2.0	nt	nt	nt	nt
COCCNc1ncnc2c1cnn2-c1ccc(Cl)cc1	11.6*	-0.1	6.9*	1.9	4.9*	11.0*	6.4*	1.6	4.9
C[C@H]1[C@@H](C(=O)N2CCCC2)CC(=O)/C(=N/OCc2ccccc2)C[C@@H]1c1ccccc1	0.5	-1.2	0.0	nt	-0.5	nt	nt	nt	nt
CCC[C@H]1[C@@H](NCc2cccs2)CC[C@@]23CCCN2C(=O)CCC[C@@H]13	-2.5	-0.9	-1.7	nt	nt	nt	nt	nt	nt
CN1CCSc2ccc(C(=O)NCc3ccccc3)cc21	4.5	-1.1	-0.7	-0.9	0.3	nt	nt	nt	nt
O=C(Nc1cccc([N+](=O)[O-])c1)c1cnccn1	-2.4	-1.1	-1.9	-0.8	0.2	nt	nt	nt	nt
CCc1ccc(NC(=O)c2cnn3ccccc23)cc1	4.7	0.6	11.6*	-4.0	5.5*	6.1*	1.4	1.7	19.2*
CCCCc1nc2cc(C(=O)N(C)C3CCOCC3)ccc2o1	9.7	0.6	7.6*	0.9	4.6*	5.5*	6.8*	0.3	2.7
Cn1ccc(C(=O)Nc2sc3c(c2C(N)=O)CCCCC3)n1	11.6*	-0.6	7.8*	2.0	10.4*	4.9*	2.7	1.2	6.9*
Cc1ccc(-c2noc(-c3cccs3)n2)cc1	16.3*	0.5	8.9*	3.2	6.2*	16.4*	11.1*	2.2	15.5*
CCCC1CCC2(CCCN2CCOC(=O)Nc2cccc(Cl)c2)CC1 (stereo unspecified)	2.0	-1.4	1.7	nt	nt	nt	nt	nt	nt
Cc1ccc2nc(CSc3nc(C)cc(C)c3C#N)[nH]c2c1	9.1	2.0*	16.9*	1.3	5.8*	13.5*	7.4*	1.9	20.4*
Cc1ccnc(N/N=C/c2ccccc2)n1	12.8*	0.1	17.2*	1.4	4.6*	11.2*	6.3*	0.5	3.0
C=CCn1nc(C(=O)N2CCOCC2)cc1-c1sc(NC(=O)c2ccccc2)nc1C	-2.9	-1.7	-1.4	-2.4	-2.2	nt	nt	nt	nt
CC(C)(C)NC(=O)C(c1cc2ccccc2o1)n1c(-c2ccc(-c3ccccc3)cc2)nc2ccccc21 (stereo unspecified)	24.7*	4.8*	20.5*	nt	10.5*	13.0*	9.6*	2.2	25.3*
SMILES	hgDAF-12 ag	ssDAF-12 act	hcDAF12 agonist	DAX1 inh-1	DAX1 inh-2	DAX1 conf	SF1 mutant ctr	LXRb hcDAF ctr	hcDAF12 ag
O=S(=O)(/N=C(/Nc1nc2ccccc2s1)c1ccccc1)c1ccccc1	11.6*	1.5*	8.9*	0.5	14.0*	5.0*	4.2*	0.5	2.5
CCc1nnc(NC(=O)Nc2ccccc2OC)s1	4.3	-2.1	2.5	2.0	0.8	nt	nt	nt	nt
CC(=O)Nc1ccc(NC(=O)CSc2nnc(NC(=O)c3cccc(F)c3)s2)cc1	8.8	1.1*	11.6*	-0.6	7.5*	4.6*	4.6*	0.2	3.6
COc1ccccc1C(=O)NC1CCCCN(Cc2cccc(F)c2)C1=O (stereo unspecified)	2.9	-1.1	-3.1	nt	-0.6	nt	nt	nt	nt
O=C1c2ccccc2C(=O)N1CSc1nnc(Nc2ccccc2F)s1	-0.7	-1.4	-0.4	-2.0	1.4	nt	nt	nt	nt
CC(C)Oc1cccc(C(=O)Nc2ccc(Br)cc2F)c1	17.2*	-0.1	7.4*	4.7*	6.6*	15.2*	8.4*	1.2	4.0
Cc1cccc(CCNC(=O)c2cccc(N3CCCC3=O)c2)c1	11.3*	-0.1	7.4*	0.6	7.3*	9.5*	4.0*	0.9	7.2*
O=C(O)CN=C(NS(=O)(=O)c1ccc(Cl)cc1)c1ccccc1	-0.9	-0.3	-0.5	-0.8	-0.3	nt	nt	nt	nt
NC(=O)c1c(NC(=O)c2cc3ccccc3o2)sc2c1CCC2	12.8*	1.9*	9.9*	3.2	4.8*	14.4*	7.6*	1.7	15.0*
COc1cc2c(cc1N)-c1ccc(N)cc1C2=O	7.8	-0.8	0.6	1.2	2.4	nt	nt	nt	nt
Cc1ccc(-c2cc(-c3nnc4sc(COc5ccccc5)nn34)[nH]n2)cc1	0.5	-1.1	-2.9	nt	0.0	nt	nt	nt	nt
O=C(Nc1nc2ccccc2[nH]1)c1ccc(F)cc1	12.9*	1.2*	8.0*	-2.1	5.3*	14.0*	8.9*	1.1	4.6
Cc1cccc(C(=O)NCC(c2cccs2)N2CCOCC2)c1 (stereo unspecified)	0.7	-0.6	0.7	-0.5	2.5	nt	nt	nt	nt
Cc1nn(-c2ccccc2)c(N)c1N=O	2.9	-1.4	1.7	nt	-0.4	nt	nt	nt	nt
Cc1ccccc1-c1cc(-c2ccccc2O)on1	22.1*	3.4*	21.6*	2.2	4.8*	14.6*	11.6*	2.0	19.7*

From PubChem BioAssay
